From PubChem BioAssay (NCATS)
Active and inactive are the calls of the source. Where a call stands in place of a potency, no number is given. The call rests on the fitted dose curve; in most records, active means well fitted cell-killing curve with a large enough effect; inconclusive means small, poorly fitted or top-dose-only effect; inactive means flat fitted curve, though single readings scatter.

Assay: Cell Viability - LYMP1-002 - Assay at 24 hr (AID 993)
Conditions: LYMP1-002 lymphoblastoid cells viability; series mostly up to 92.2 µM
Excerpt: NIH Chemical Genomics Center [NCGC]
NIH Molecular Libraries Screening Centers Network [MLSCN]
National Institutes of Environmental Health Sciences [NIEHS]
National Toxicology Program [NTP]
We have developed a 1536-well cell-based assay for quantitative high throughput screening (qHTS) against a number of cell lines to determine in vitro cytotoxicity of small molecules. This particular assay uses a human lymphoblastoid cell line (LYMP1-002) purchased from Coriell Institute for Medical Research.
NCGC Assay Protocol Summary:
The CellTiter-Glo luminescent cell viability assay (Promega) is a homogeneous method to measure the number of viable cells in culture. The end point readout of this assay is based on quantitation of intracellular ATP, an indicator of metabolic activity, using the luciferase reaction. Luciferase catalyzes the oxidation of beetle Luciferin to oxyluciferin and light in the presence of ATP. The luminescent signal is proportional to amount of ATP present.
Using the CellTiter-Glo luminescent cell viability assay, the amount of cellular ATP was measured in the lymphoblastoid cell line with complete culture medium following compound treatment for 24 hours. The assay was performed in opaque white Kalypsys 1536-well plates. In the screen, tetraoctylammonium bromide was used as positive control. Library compounds were measured for their ability to cause acute toxicity in the cell line, as reflected by a decrease in intracellular ATP levels, in a concentration-dependent manner. […] AC50 values were determined from concentration-response data modeled with the standard Hill equation.
qHTS protocol for CellTiter Glo lymphoblastoid cellular assay
[Step] [Parameter] [Value] [Description]
1. Reagent; 5 uL; 2500 lymphoblastoid cells/well
2. Time; 5 hr; 37 C incubation
4. Controls; 23 nL; Tetraoctylammonium bromide 6.4pM to 92 uM
5. Time; 24 hr; 37 C incubation
6. Reagent; 5 uL; CellTiter Glo reagent
7. Time; 30 min; Room Temperature
8. Detection; Luminescence; Viewlux plate reader
Keywords: cell viability, cytotoxicity, lymphoblastoid cell line, luminescence, NTPHTS, NTPHTS_NCGC, NIEHS, DSSTox, MLSMR, MLSCN, NIH Roadmap, qHTS, NCGC

Question: With `CC1(N)CCC(C(C)(C)N)CC1` (stereo not given) as the compound, how does the Potency read?
Answer: inactive

Question: Which Potency does the source give for `CC(C)N=C=NC(C)C` here?
Answer: inactive

Question: With `CC(N)CN` (stereo not given) as the compound, how does the Potency read?
Answer: inactive

Question: Which Potency does the source give for `O=C(O[C@@H](C(=O)O)[C@@H](OC(=O)c1ccccc1)C(=O)O)c1ccccc1` here?
Answer: inactive

Question: For `COC(=O)CS`, which Potency is on record?
Answer: inactive

Question: For `O=C(O)c1ccccc1C(=O)O`, which Potency is on record?
Answer: inactive

Question: With `CCCCCCCCCCCCC1CO1` (stereo not given) as the compound, how does the Potency read?
Answer: inactive

Question: Which Potency does the source give for `NC(=O)NC(N)=O` here?
Answer: inactive

Question: With `Cc1ccc(S(=O)(=O)NC2CCCCC2)cc1` as the compound, how does the Potency read?
Answer: inactive

Question: For `Fc1ccccc1`, which Potency is on record?
Answer: inactive

Question: With `CCOC(=O)OCC` as the compound, how does the Potency read?
Answer: inactive

Question: Which Potency does the source give for `CC(C)(C)OC=O` here?
Answer: inactive

Question: For `CC(C)C=O`, which Potency is on record?
Answer: inactive

Question: With `CCNS(=O)(=O)c1ccc(C)cc1` as the compound, how does the Potency read?
Answer: inactive

Question: For `N#CC1(O)CCCCC1`, which Potency is on record?
Answer: inactive

Question: Which Potency does the source give for `Cc1ccc2ncccc2c1` here?
Answer: inactive

Question: For `Cc1ccccc1C(N)=O`, which Potency is on record?
Answer: inactive

Question: For `Cc1cc(C(=O)O)ccc1[N+](=O)[O-]`, which Potency is on record?
Answer: inactive

Question: Which Potency does the source give for `CNc1ccccc1` here?
Answer: inactive

Question: With `CCC1CO1` (stereo not given) as the compound, how does the Potency read?
Answer: inactive

Question: Which Potency does the source give for `C=Cc1ccc(C=C)cc1` here?
Answer: inactive

Question: For `C=CCCC`, which Potency is on record?
Answer: inactive

Question: Which Potency does the source give for `O=[N+]([O-])c1ccccc1CCO` here?
Answer: inactive

Question: With `CC1CCCO1` (stereo not given) as the compound, how does the Potency read?
Answer: inactive

Question: Which Potency does the source give for `c1ccc(Nc2ccccc2)cc1` here?
Answer: inactive

Question: For `C=Cc1ccccn1`, which Potency is on record?
Answer: inactive

Question: With `CCCCOCCOCCOCCCC` as the compound, how does the Potency read?
Answer: inactive

Question: For `CC/C=C1/OC(=O)c2ccccc21`, which Potency is on record?
Answer: inactive

Question: For `CCCCOCCOCCSC#N`, which Potency is on record?
Answer: inactive

Question: With `C=CC(=O)OCCCC` as the compound, how does the Potency read?
Answer: inactive

Question: For `C=CCCCC`, which Potency is on record?
Answer: inactive

Question: Which Potency does the source give for `Cc1ccc(C(C)(C)C)cc1` here?
Answer: inactive

Question: With `CCCCC(CC)C(=O)O` (stereo not given) as the compound, how does the Potency read?
Answer: inactive

Question: Which Potency does the source give for `COc1cccc2sc(N)nc12` here?
Answer: inactive

Question: For `COC(=O)c1ccccc1`, which Potency is on record?
Answer: inactive

Question: Which Potency does the source give for `NS(=O)(=O)O` here?
Answer: inactive

Question: With `Cc1ccc(C)c(N)c1` as the compound, how does the Potency read?
Answer: inactive

Question: For `c1ccc2c(c1)ccc1ncccc12`, which Potency is on record?
Answer: inactive

Question: With `Cc1ccccc1C(=O)O` as the compound, how does the Potency read?
Answer: inactive

Question: With `CCCCCCC(=O)O` as the compound, how does the Potency read?
Answer: inactive
